Measured values reported in PubChem BioAssay (NCATS).
Results filed as inconclusive are left out. Where a call stands in place of a potency, no number is given. A number with no mark means an inactive call. The source made the active and inactive calls. The call rests on the fitted dose curve; in most records, active means well fitted inhibition curve with a large enough effect; inconclusive means small, poorly fitted or top-dose-only effect; inactive means no such curve, though single readings can be large or run the other way.

test system: Zika virus NS2B-NS3 protease (unlinked complex); assay: Primary screen GU Rhodamine qHTS for Zika virus inhibitors: Unlinked NS2B-NS3 protease assay (AID 1347159); conditions: Recombinant ZIKV NS2B-NS3 protease, Rhodamine110 substrate fluorescence; series mostly up to 107 µM; further: nearly all actives have a fitted effect of over 60% in size
Method in brief: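 Noncovalent NS2B hydrophilic domain/NS3 protease complex (25 nM final) in 10 mM Tris-HCl pH 8.0, 0.01% Tween 20, preincubated 15 min with compounds (up to 114 microM), then 1.5 microM Rhodamine110 substrate. Fluorescence change over 15 min fitted to 4-parameter Hill.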
Potency means the concentration at half of the fitted maximal effect.

| Compound | Potency | activity change, negative = inhibition |
| --- | --- | --- |
| C=C1CC2[C@@]3(C)C=CC(=O)C(C)(C)C3=C(O)C(=O)[C@@]2(C)C2(C(=O)OC)C(=O)C(C)OC(=O)[C@@]12C (stereo partly drawn) | inactive | – |
| Cn1cc(-c2cnn3c(N)c(Br)c(C4CCCNC4)nc23)cn1 (stereo not drawn) | inactive | – |
| COc1cc(CN(CCN)C(=O)c2cccs2)ccc1OCc1ccccc1 | inactive | – |
| C=C(C)C(=O)OC1CC2(C)OC(=CC2=O)C(=C)CC2OC(=O)C(=C)C12 (stereo not drawn) | inactive | – |
| C=C(C)C1=C[C@@]2(C)C(=CC1=O)CC[C@@H](O)[C@@H]2C | inactive | – |
| COc1cc2c(cc1NS(=O)(=O)c1ccc(Br)cc1C)n(C)c(=O)n2C | inactive | – |
| O=c1[nH]c2ccc(C#CCN3CCC(Cc4ccccc4)CC3)cc2[nH]1 | inactive | – |
| CCn1c(=O)n([C@H]2CCCN(c3nccc(-c4cc5ccccc5o4)n3)C2)c2ccccc21 | inactive | – |
| N#CC(CCCN1CCN(/N=C/c2cccnc2)CC1)(c1ccccc1)c1ccccc1 | inactive | – |
| CC(C)S(=O)(=O)NC[C@@H]1CC(c2ccc(N3CCCC3)c(F)c2)=NO1 | inactive | – |
| CCCc1cc(C)[nH]c(=O)c1CNC(=O)c1cc(-c2ccc(N3CCN(C(C)C)CC3)nc2)cc2c1cnn2C(C)C | inactive | – |
| Cc1[nH]c(/C=C2\C(=O)Nc3ccc(F)cc32)c(C)c1C(=O)NCCN1CCCC1 | inactive | – |
| C=C1C(=O)O[C@@H]2/C=C(/C)[C@@H](OC(C)=O)C/C=C(\C)C[C@@H](OC(=O)/C(=C/CO)CO)[C@@H]12 | inactive | – |
| O=C(Nc1nnc(-c2ccc3c(c2)OCCO3)o1)C1CCCCC1 | inactive | – |
| CCC(C)C(=O)OC12C(OC(C)=O)C(C)C3(O)C(C=C(CO)CC4(O)C(=O)C(C)=CC43)C1C2(C)C (stereo not drawn) | inactive | – |
| C=C1C(=O)O[C@@H]2C[C@]3(C)[C@@H](CCC(C)O)[C@@H]3C[C@H]12 (stereo partly drawn) | inactive | – |
| CCC(CC)Nc1nc(C)c(-c2ccc(OC(F)(F)F)cc2OC)nc1OC | inactive | – |
| CCCCNc1ncc(-c2ccc(CN3CCOCC3)cn2)c(NC2CCC(O)CC2)n1 (stereo not drawn) | inactive | – |
| CN1CCN(C(=O)CN[C@@H]2C[C@H]2c2ccc(OCc3ccccc3)cc2)CC1 | inactive | – |
| CCC(C)c1ccc(NC(=O)Cn2cnc3c2c(=O)n(C)c(=O)n3C)cc1 (stereo not drawn) | inactive | – |

| Compound | Potency | activity change, negative = inhibition |
| --- | --- | --- |
| CC(O)C(C)n1ncn(-c2ccc(N3CCN(c4ccc(OCC5COC(Cn6cncn6)(c6ccc(Cl)cc6Cl)O5)cc4)CC3)cc2)c1=O (stereo not drawn) | inactive | – |
| CCC(C)CNCC(=O)N1CCC2SC=CC2C1COc1cccc(C)c1 (stereo not drawn) | inactive | – |
| CC(=O)O[C@@H]1C[C@@]2(C)C(CC[C@]3(C)C2CC=C2C4CC(C)(C)CC[C@]4(C(=O)O)CC[C@]23C)C(C)(C)[C@H]1O (stereo partly drawn) | 7.08 µM (active) | – |
| O=C(NCCN1CCN(c2cccc3ccc(O)cc23)CC1)c1ccc(F)cc1 | inactive | – |
| CC(=O)OC1CC(O)(C(C)C)C2C(OC(=O)c3ccc(O)cc3)C=C(C)C(=O)CC12C (stereo not drawn) | inactive | – |
| CN(C)S(=O)(=O)c1ccc(NC(=S)N2CCC(C(O)(c3ccccc3)c3ccccc3)CC2)cc1 | inactive | – |
| Fc1ccc(-n2cc(CCCCN3CCC4(CC3)OCc3ccccc34)c3ccccc32)cc1 | inactive | – |
| CCc1cc2c(cc1CC)CC(NCC(O)c1ccc(O)c3[nH]c(=O)ccc13)C2 (stereo not drawn) | inactive | – |
| NC(=O)c1ccccc1Nc1ccnc(Nc2cccc(O)c2)n1 | inactive | – |
| O=C(Nc1ccccc1)N1CCN(c2nc(-c3ccccc3)ns2)CC1 | inactive | – |
| N#CC(CCCN1CCC(O)(c2ccc(Cl)cc2)CC1)(c1ccccc1)c1ccccc1 | inactive | – |
| CN1CCN(C2=Nc3ccccc3Nc3ccc(Cl)cc32)CC1 | inactive | – |
| C=CC(C)(O)CC/C=C(\C)C(=O)OC1C(O)C(CO)OC(OC(=O)C23CCC(C)(C)CC2C2=CCC4C5(C)CCC(OC6OC(COC7OCC(OC(C)=O)C(O)C7OC7OC(COC(C)=O)C(O)C(O)C7OC(C)=O)C(O)C(O)C6OC6OCC(O)C(O)C6O)C(C)(C)C5CCC4(C)C2(C)C(O)C3O)C1OC1OCC(OC2OCC(O)C(OC3OCC(O)C(O)C3O)C2O)C(O)C1O (stereo not drawn) | – | 23.6% [at 19.1 µM] |
| CC1OC2OC(=O)C3(C)CC4C5(CO5)C5=CC(=O)OC(C)(C)C5=CC(=O)C4(C)C(C1=O)C23 (stereo not drawn) | 15.8 µM (active) | – |
| C1=C/COCc2cc(ccc2OCCN2CCCC2)Nc2nccc(n2)-c2cccc(c2)COC/1 | inactive | – |
| O=C(NCCCn1ccnc1)c1cc(-c2ccco2)on1 | inactive | – |
| O=C(Nc1ccccc1)N1CCC(Cc2cnc3ccccc3c2)CC1 | inactive | – |
| CC(=O)O[C@H]1CC2C(COC(=O)CC(C)C)=CO[C@@H](OC(=O)CC(C)C)C2[C@]12CO2 (stereo partly drawn) | inactive | – |
| O=C(NCc1ccccc1-c1ccccc1C(=O)NCCc1ccccn1)OCc1ccccc1 | inactive | – |

test system: Zika virus NS2B-NS3 protease (linked construct); assay: Primary screen NINDS Rhodamine qHTS for Zika virus inhibitors (AID 1347160); conditions: purified NS2B-NS3 protease, Rhodamine110 substrate fluorescence; series mostly up to 57.1 µM; further: nearly all actives have a fitted effect of over 55% in size
Method in brief: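 Purified NS2B-NS3 protease with the NS2B hydrophilic domain joined by a flexible linker (25 nM) in 10 mM Tris-HCl pH 8.0, 0.01% Tween 20, preincubated 15 min at RT with compound; Rhodamine110 peptide substrate 1.5 µM; fluorescence change over 15 min; 4-parameter Hill fit.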

| Compound | Potency | activity change, negative = inhibition |
| --- | --- | --- |
| C=C1CC2[C@@]3(C)C=CC(=O)C(C)(C)C3=C(O)C(=O)[C@@]2(C)C2(C(=O)OC)C(=O)C(C)OC(=O)[C@@]12C (stereo partly drawn) | inactive | – |
| Cn1cc(-c2cnn3c(N)c(Br)c(C4CCCNC4)nc23)cn1 (stereo not drawn) | inactive | – |
| COc1cc(CN(CCN)C(=O)c2cccs2)ccc1OCc1ccccc1 | inactive | – |
| C=C(C)C(=O)OC1CC2(C)OC(=CC2=O)C(=C)CC2OC(=O)C(=C)C12 (stereo not drawn) | inactive | – |
| C=C(C)C1=C[C@@]2(C)C(=CC1=O)CC[C@@H](O)[C@@H]2C | inactive | – |
| COc1cc2c(cc1NS(=O)(=O)c1ccc(Br)cc1C)n(C)c(=O)n2C | inactive | – |
| O=c1[nH]c2ccc(C#CCN3CCC(Cc4ccccc4)CC3)cc2[nH]1 | inactive | – |
| CCn1c(=O)n([C@H]2CCCN(c3nccc(-c4cc5ccccc5o4)n3)C2)c2ccccc21 | inactive | – |
| N#CC(CCCN1CCN(/N=C/c2cccnc2)CC1)(c1ccccc1)c1ccccc1 | inactive | – |
| CC(C)S(=O)(=O)NC[C@@H]1CC(c2ccc(N3CCCC3)c(F)c2)=NO1 | inactive | – |
| CCCc1cc(C)[nH]c(=O)c1CNC(=O)c1cc(-c2ccc(N3CCN(C(C)C)CC3)nc2)cc2c1cnn2C(C)C | inactive | – |
| Cc1[nH]c(/C=C2\C(=O)Nc3ccc(F)cc32)c(C)c1C(=O)NCCN1CCCC1 | inactive | – |
| C=C1C(=O)O[C@@H]2/C=C(/C)[C@@H](OC(C)=O)C/C=C(\C)C[C@@H](OC(=O)/C(=C/CO)CO)[C@@H]12 | inactive | – |
| O=C(Nc1nnc(-c2ccc3c(c2)OCCO3)o1)C1CCCCC1 | inactive | – |
| CCC(C)C(=O)OC12C(OC(C)=O)C(C)C3(O)C(C=C(CO)CC4(O)C(=O)C(C)=CC43)C1C2(C)C (stereo not drawn) | inactive | – |
| C=C1C(=O)O[C@@H]2C[C@]3(C)[C@@H](CCC(C)O)[C@@H]3C[C@H]12 (stereo partly drawn) | inactive | – |
| CCC(CC)Nc1nc(C)c(-c2ccc(OC(F)(F)F)cc2OC)nc1OC | inactive | – |
| CCCCNc1ncc(-c2ccc(CN3CCOCC3)cn2)c(NC2CCC(O)CC2)n1 (stereo not drawn) | inactive | – |
| CN1CCN(C(=O)CN[C@@H]2C[C@H]2c2ccc(OCc3ccccc3)cc2)CC1 | inactive | – |
| CCC(C)c1ccc(NC(=O)Cn2cnc3c2c(=O)n(C)c(=O)n3C)cc1 (stereo not drawn) | inactive | – |

| Compound | Potency | activity change, negative = inhibition |
| --- | --- | --- |
| CC(O)C(C)n1ncn(-c2ccc(N3CCN(c4ccc(OCC5COC(Cn6cncn6)(c6ccc(Cl)cc6Cl)O5)cc4)CC3)cc2)c1=O (stereo not drawn) | inactive | – |
| CCC(C)CNCC(=O)N1CCC2SC=CC2C1COc1cccc(C)c1 (stereo not drawn) | inactive | – |
| CC(=O)O[C@@H]1C[C@@]2(C)C(CC[C@]3(C)C2CC=C2C4CC(C)(C)CC[C@]4(C(=O)O)CC[C@]23C)C(C)(C)[C@H]1O (stereo partly drawn) | 11.2 µM (active) | – |
| O=C(NCCN1CCN(c2cccc3ccc(O)cc23)CC1)c1ccc(F)cc1 | inactive | – |
| CC(=O)OC1CC(O)(C(C)C)C2C(OC(=O)c3ccc(O)cc3)C=C(C)C(=O)CC12C (stereo not drawn) | inactive | – |
| CN(C)S(=O)(=O)c1ccc(NC(=S)N2CCC(C(O)(c3ccccc3)c3ccccc3)CC2)cc1 | inactive | – |
| Fc1ccc(-n2cc(CCCCN3CCC4(CC3)OCc3ccccc34)c3ccccc32)cc1 | inactive | – |
| CCc1cc2c(cc1CC)CC(NCC(O)c1ccc(O)c3[nH]c(=O)ccc13)C2 (stereo not drawn) | inactive | – |
| NC(=O)c1ccccc1Nc1ccnc(Nc2cccc(O)c2)n1 | inactive | – |
| O=C(Nc1ccccc1)N1CCN(c2nc(-c3ccccc3)ns2)CC1 | inactive | – |
| N#CC(CCCN1CCC(O)(c2ccc(Cl)cc2)CC1)(c1ccccc1)c1ccccc1 | inactive | – |
| CN1CCN(C2=Nc3ccccc3Nc3ccc(Cl)cc32)CC1 | inactive | – |
| C=CC(C)(O)CC/C=C(\C)C(=O)OC1C(O)C(CO)OC(OC(=O)C23CCC(C)(C)CC2C2=CCC4C5(C)CCC(OC6OC(COC7OCC(OC(C)=O)C(O)C7OC7OC(COC(C)=O)C(O)C(O)C7OC(C)=O)C(O)C(O)C6OC6OCC(O)C(O)C6O)C(C)(C)C5CCC4(C)C2(C)C(O)C3O)C1OC1OCC(OC2OCC(O)C(OC3OCC(O)C(O)C3O)C2O)C(O)C1O (stereo not drawn) | – | -13.7% [at 10.7 µM] |
| CC1OC2OC(=O)C3(C)CC4C5(CO5)C5=CC(=O)OC(C)(C)C5=CC(=O)C4(C)C(C1=O)C23 (stereo not drawn) | 12.6 µM (active) | – |
| C1=C/COCc2cc(ccc2OCCN2CCCC2)Nc2nccc(n2)-c2cccc(c2)COC/1 | inactive | – |
| O=C(NCCCn1ccnc1)c1cc(-c2ccco2)on1 | inactive | – |
| O=C(Nc1ccccc1)N1CCC(Cc2cnc3ccccc3c2)CC1 | inactive | – |
| CC(=O)O[C@H]1CC2C(COC(=O)CC(C)C)=CO[C@@H](OC(=O)CC(C)C)C2[C@]12CO2 (stereo partly drawn) | inactive | – |
| O=C(NCc1ccccc1-c1ccccc1C(=O)NCCc1ccccn1)OCc1ccccc1 | inactive | – |
